The structures appear in SMILES notation. Among all 69,000 compounds or so, about 8,600 (12%) showed an effect of 50% or more. Many of the other results were omitted from the sample, so strong results are more common in it than they were.

The experiment concerns Plasmodium berghei. Kind of experiment: Screen against P. berghei liver stage (PbLuc), transformed with Luciferase, at 10uM. It counts as functional, HepG2. The conditions noted are these: tested at 10 uM.
With `CC(c1ccon1)N(C)C(=O)C1CCN(C(=O)C2CC2)CC1` (stereo not drawn), the INHIBITION was found to be 34%.

With `CCOc1ccccc1CCn1cc2[nH]cccc-2c1=O`, the INHIBITION was 41.5%.

Regarding `CN(Cc1cnn(C)c1)C(=O)NCCc1ccc2c(c1)OCCO2`, the INHIBITION is listed as -2.862%.

As for `CN(C)CCN(Cc1ccccn1)Cc1ccnn1C1CCCCO1` (stereo not drawn), the INHIBITION was determined as 18.3%.

`CCO[C@@H]1CC[C@H]2[C@H]1OCCN2Cc1ccoc1`: the INHIBITION is recorded as 35.8%.

Regarding `Cc1ccsc1C(=O)N1CCC(O)(CN2CCc3ccccc3C2)C1` (stereo not drawn), the INHIBITION was 33.7%.

In the case of `COCc1cnc2n1CCN(C(=O)c1cn(C)c3ccccc13)C2C` (stereo not drawn), the INHIBITION is 16.8%.

On to `O=C(NCc1csc(Br)c1)c1cnccn1`, for which the INHIBITION is -43.6%.

Regarding `Cn1cncc1CN1CCCC1c1cncc(Oc2ccc(Cl)cc2)n1` (stereo not drawn), the INHIBITION was determined as 96.6%.

With `c1cc(COC[C@@H]2CCC[C@@]23CNCCO3)ccn1`, the INHIBITION is recorded as 68.2%.

Regarding `Cc1ncsc1CN1CC[C@](C)(O)[C@@H](Oc2cccc(F)c2)C1`, the INHIBITION is listed as 33.7%.

Take `CCc1noc(C2CCCCN2C(=O)c2nnc3ccccc3n2)n1` (stereo not drawn): the INHIBITION stood at 62.4%.

With `c1c(CN2CCOCC2)nc2n1CCN(CC1CC1)C2`, the INHIBITION is recorded as 23.6%.

As for `Cc1nn(Cc2ccc(C(=O)NC3CCS(=O)(=O)C3)cc2)c(C)c1Br` (stereo not drawn), the INHIBITION is given as 7.3%.

Turning to `COc1ccc(-c2nccnc2C2CCN(C(C)=O)CC2)cc1`, the INHIBITION was 40.9%.

As for `Cc1cccc(CN2CCCC(O)(CNCCc3c[nH]cn3)C2=O)c1` (stereo not drawn), the INHIBITION came to 48.1%.

In the case of `Cc1ccc(N2CCCC(NCc3ccc(Cl)o3)C2)nn1` (stereo not drawn), the INHIBITION is given as -12.1%.

Take `CC(C)N(C)S(=O)(=O)NCc1cccnc1N(C)C`: the INHIBITION is given as 55%.

Regarding `CC(C)c1nc(CN2CCC(CO)CC2)cs1`, the INHIBITION is reported as 23.4%.

Regarding `Cc1c(C(=O)NC2CCCOC2)nnn1-c1ccc(Cl)cc1F` (stereo not drawn), the INHIBITION worked out at 55.5%.

On to `CC(C)(CO)Nc1c(NCc2ccccn2)c(=O)c1=O`, for which the INHIBITION was 6.34%.

Turning to `C=c1ncsc1=C1NN=C(C2CCCN2C(=O)CCn2ccc(C)n2)O1` (stereo not drawn), the INHIBITION was found to be 21.95%.

`COc1ccc(F)cc1C(C)NC(=O)NCCCn1cncn1` (stereo not drawn): the INHIBITION turned out to be 11.9%.

Consider `COc1ccc(CN2CC(O)CN(C(=O)OCC(C)(C)C)CC2=O)cc1` (stereo not drawn), for which the INHIBITION is -15.6%.

For the molecule `CNc1cccc(CC2COCCN(C(=O)c3cncs3)C2)n1` (stereo not drawn), the INHIBITION is on record as 16.35%.

For the molecule `Cc1nc(COC[C@@H]2CC[C@H]3[C@H](CCN3c3ncccn3)O2)cs1`, the INHIBITION was 46.6%.

For the molecule `COc1cc(NCc2c(C)noc2C)c(C(=O)N(C)C)cc1OC`, the INHIBITION is recorded as -16.1%.

For `O=C(NC1CCN(c2ccccc2OC(F)F)C1)c1c[nH]nn1` (stereo not drawn), the INHIBITION is on record as -39.7%.

Turning to `Cn1cc(N2C(=O)CC[C@@H]3[C@H]2CCN3Cc2ccncc2)cn1`, the INHIBITION was -10.4%.

As to `CC(C)N1CCC(CC(=O)N2CCC(C(O)c3nccn3C)CC2)CC1` (stereo not drawn), the INHIBITION turned out to be 46.7%.

On to `COc1ccccc1N1CCC(N2CCOCC(CO)C2)CC1` (stereo not drawn), for which the INHIBITION is recorded as 39%.

As for `CCn1cc(CNCC(c2ccc(Cl)cc2)n2cccn2)cn1` (stereo not drawn), the INHIBITION came to 3.58%.

As for `CC(C)C(=O)Nc1cccc(OCC(=O)NCc2ccccc2F)c1`, the INHIBITION worked out at 40.6%.

`Cc1nc(C2CN(C)CCO2)cc(N2CCC(CO)CC2)n1` (stereo not drawn): the INHIBITION turned out to be 32.8%.

For `COc1cc(-c2cccc3c2OC(CN)C3)ccc1O` (stereo not drawn), the INHIBITION came out at 50.8%.

Consider `CCc1noc(CS(=O)(=O)CC(=O)N2c3ccccc3CC2C)n1` (stereo not drawn), for which the INHIBITION is reported as -21%.

With `CCc1ccc(O)c(C(=O)N2CCCN(CC(=O)N(CC)CC)CC2)c1`, the INHIBITION is reported as -1.57%.

For the molecule `Cc1cc(CN2CCCn3nc(CCC(=O)O)cc3C2)ccc1F`, the INHIBITION is 60.2%.

`OC1CCN(c2cnnc3ccccc23)CC1`: the INHIBITION is 40.2%.

In the case of `Cc1nn(C)c(N2CCOCC2)c1CNC(C)c1cccs1` (stereo not drawn), the INHIBITION was 16.9%.

Consider `N#Cc1cc(C(F)(F)F)ccc1NCC1CCS(=O)(=O)CC1`, for which the INHIBITION is reported as 56.4%.

With `COc1ccc(CNCC2(COc3cccnc3)C[C@@H](O)[C@@H](O)C2)cc1` (stereo partly drawn), the INHIBITION is given as 25.3%.

For the molecule `Cc1ccc(CNC(=O)Cc2c(C)nc3c(c2C)c(=O)[nH]n3C)cc1`, the INHIBITION is 29.4%.

Turning to `Cc1ccc(-n2c(SCC(=O)O)nnc2-c2cccc(C)c2)cc1`, the INHIBITION turned out to be 7.52%.

On to `CC(C)Nc1ncnc2c1CCN(C(=O)c1ccncc1F)CC2`, for which the INHIBITION was 53.5%.

For the molecule `Cc1cccc(CN2CCN3C(=O)NC[C@H]3C2)n1`, the INHIBITION was -27.5%.

Take `CN(Cc1nc(Cc2cccc(C(F)(F)F)c2)no1)C1CCCCC1`: the INHIBITION is 43.9%.

Consider `COc1cccc(CCCNC(=O)N2CCC(O)(C(F)(F)F)C2)c1` (stereo not drawn), for which the INHIBITION is reported as 41.4%.

As to `Cc1nc(COCC2CN(C(N)=O)Cc3nccn3C2)cs1` (stereo not drawn), the INHIBITION is 40.5%.

For the molecule `CCCc1nc(CN2CCCC(c3noc(C4CC4)n3)C2)no1` (stereo not drawn), the INHIBITION is 4.71%.

With `CC(C)C(=O)N(C)Cc1nc(N2CCCC2)ncc1-c1ccncc1`, the INHIBITION turned out to be 11.235%.

With `COC(=O)C(NC(=O)c1ccc(C)cc1C)c1cccnc1` (stereo not drawn), the INHIBITION is listed as 42.4%.

`Cc1n[nH]c(C)c1NC(=O)CN1CCCC1c1noc(C(C)C)n1` (stereo not drawn): the INHIBITION was determined as 14.1%.
